Laboratory results reported in PubChem BioAssay.

Test: small molecules captured by biotinylated probe aFST – biochemical, small-molecule microarray, fluorescence 635/667, stem cell growth factor project, primary screen (AID 1086);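 further: score merges 667 nm fluorescence with signal-to-noise of each printed compound spot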
Conditions: higher = more signal
Work on `COCCCNC(=O)[C@@]1(Cc2ccccc2)COC(c2ccc(OCCCO)cc2)=N1` yielded a composite z-score of 0.696.
Work on `COC(=O)[C@]1(Cc2ccccc2CN=[N+]=[N-])N=C(c2ccc(OCCCO)cc2)O[C@@H]1c1ccccc1CN=[N+]=[N-]` yielded a composite z-score of -0.117.
With `O=C1NC(=O)C2C1C=CC(C(O)c1ccc(-c3ccccc3)s1)N2Nc1ccccn1` (centres undefined) the composite z-score was 0.781.
`C=C(C(=O)CC[C@H](OC(=O)c1cccnc1)c1ccc(OCCO)cc1)C(C)C` showed a composite z-score of 0.995.
Work on `Cc1ccc(N2C(=O)c3ccccc3[C@](C)(C(=O)NC(C)C)[C@@H]2c2ccc(CO)cc2)nc1` yielded a composite z-score of -0.927.
`CCCCC=C[C@@H](NC(=O)CCc1ccccc1)c1ccccc1` gave a composite z-score of 0.843.
`C=CCC(OC(C)=O)[C@@H]1[C@@H](N(Cc2cccc3ccccc23)C(=O)c2ccc(C)cc2)c2cc(OCCCO)ccc2N1C(=O)c1ccc2ccccc2c1` (some centres undefined) showed a composite z-score of 0.137.
`C[C@]12C(=O)N(CCCCCO)[C@@H]3C(=O)N(c4ccc(Cl)cc4)CC=CC31O[C@@H]1/C=C\CCCOC(=O)C12` (some centres undefined) showed a composite z-score of -0.733.
`O=C1c2ccccc2[C@](Cc2ccccc2I)(C(=O)NCC(F)(F)F)[C@H](c2ccc(CO)cc2)N1Cc1ccccc1` showed a composite z-score of 0.585.
With `O=C(O)[C@@]1(Cc2ccccc2)COC(c2ccc(OCCCO)cc2)=N1` the composite z-score was 0.519.
For `COCCCNC(=O)[C@]1(Cc2ccccc2)N=C(c2ccc(OCCCO)cc2)O[C@@H]1c1ccccc1N=[N+]=[N-]`, the composite z-score was 1.47.
For `COCCOC(=O)N1C(=O)[C@@]2(c3cc(C#Cc4ccc(OC)cc4)ccc31)[C@H](C(=O)N1CCc3cc(OC)c(OC)cc3C1)[C@H]1C(=O)O[C@H](c3ccccc3)[C@H](c3ccccc3)N1[C@@H]2c1ccc(OCCO)cc1`, the composite z-score was 0.0478.
`CC(C)NC(=O)[C@@]1(Cc2ccccc2I)c2ccccc2C(=O)N(Cc2ccccc2C(F)(F)F)[C@H]1c1ccc(CO)cc1` gave a composite z-score of 0.0674.
In the case of `COC(=O)[C@@]1(Cc2ccc(OC)cc2)[C@H]2c3cc(C(=O)N(C)C)n(Cc4cc(F)c(F)c(F)c4)c3C[C@H]2CN1C(=O)c1ccccc1`, the composite z-score is reported as 1.24.
In the case of `O=C1N(CCS(=O)(=O)c2ccccc2)Cc2ccccc2C[C@@]12COC(c1ccc(OCCCO)cc1)=N2`, the composite z-score is reported as 1.58.
`Cc1ccc(S[C@]2(C(=O)O)CC(=O)N(Cc3ccccc3C(F)(F)F)[C@@H]2c2ccc(CO)cc2)cc1` gave a composite z-score of -0.49.
With `O=C1N(CCS(=O)(=O)c2ccccc2)c2ccccc2[C@H]2OC(c3ccc(OCCCO)cc3)=N[C@@]12CCS(=O)(=O)c1ccccc1` the composite z-score was 1.43.
For `CC(C)C(CO)N1C(=O)[C@@H]2[C@H]3C(=O)OCC=C[C@H]3OC23C=CCN(CCN2CCOCC2)C(=O)[C@@H]13` (some centres undefined), the composite z-score was -0.525.
Work on `CC(C)(C)OC(=O)CC[C@@]1(C(=O)N2CCCCC2)N=C(c2ccc(OCCCO)cc2)O[C@@H]1c1ccccc1N=[N+]=[N-]` yielded a composite z-score of 1.34.
For `CCCCCCC#C[Si](O[C@H](c1ccccc1)c1cn(Cc2cccc(Cl)c2)nn1)(C(C)C)C(C)C`, the composite z-score was -0.0431.
In the case of `C=CCOC(=O)[C@@H]1[C@H]2C(=O)O[C@H](c3ccccc3)[C@H](c3ccccc3)N2[C@H](c2ccc(OCCOC(=O)[C@@H]3C[C@@H]4C(=O)N5CCC[C@H]5C(=O)N4[C@@H]3c3cccc(OCCO)c3)cc2)[C@@]12C(=O)Nc1ccc(I)cc12`, the composite z-score is reported as 0.252.
Compound `C=CCC(OC(C)=O)[C@@H]1[C@@H](N(Cc2cccc3ccccc23)C(=O)Cc2ccc(F)cc2)c2cc(OCCCO)ccc2N1C(=O)Cc1ccc(OC)cc1` (some centres undefined) has a composite z-score of 0.0417.
`CO[C@H]1O[C@H](CO)[C@@H](OC(=O)Nc2ccc(C(F)(F)F)cc2)[C@H](OC(=O)Nc2ccccc2)[C@H]1OC(=O)Nc1ccccc1` showed a composite z-score of 1.07.
Work on `C=C(COC)C(=O)CC[C@H](OC(=O)c1ccccc1-c1ccccc1C(=O)O)c1ccc(CO)o1` yielded a composite z-score of -0.118.
`CC(C)CNC(=O)[C@@]1(C)c2ccccc2C(=O)N(Cc2ccccc2)[C@H]1c1ccc(CO)cc1` showed a composite z-score of 0.267.
`CCC[C@@H]1C[C@@]1(CCC)[C@@H](NC(=O)c1ccco1)c1ccc(Cl)cc1` showed a composite z-score of 0.161.
`[N-]=[N+]=NCc1ccccc1[C@H]1OC(c2ccc(OCCCO)cc2)=N[C@@]1(Cc1ccccc1)C(N)=O` showed a composite z-score of 1.24.
`COc1ccc([Si](C)(C)[C@H]2[C@H](CCO)O[C@@]3(C(=O)N(Cc4cccc(N5CCOC5=O)c4)c4ccccc43)[C@@H]2C)cc1` showed a composite z-score of -0.292.
`C[N+](C)(C)CCCC[C@@H]1NC(=O)[C@@H]2C[C@H](C(=O)NCCCCCNC(=O)CS)[C@H](c3cccc(OCCO)c3)N2C1=O` showed a composite z-score of -0.0763.
